This note sets out measurements from PubChem BioAssay (EPA / NIEHS).

Values joined by “and” are separate entries in the source; they are usually repeats but may differ in a detail not shown here. Equal entries are not always repeated. Records with an inconclusive call do not appear. Where a structure was tested more than once in an assay, its records may differ in their call. Active and inactive are the calls of the source. How the source made its calls: active means hit-call score of the fitted dose curve at least 0.9, where 1 is the maximum; inconclusive means response in the unintended direction; inactive means score below 0.9.

The nature of assay [1]: TOX21_p53_BLA_p2_viability: Viability Assessment in the Tox21 HCT-116 p53 Agonism Beta-lactamase Assay, Phase 2 (AID 2283591).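 Further: compound exposure lasted 16 h at 37 °C; actives lower the ATP signal meaning cytotoxicity.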 The method in brief: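 HCT-116 p53-bla cells (4000/well) rested 5 h at 37C, then received compounds in DMSO (217-fold dilution) for 16 h at 37C, 5% CO2. After the CCF4 read, CellTiter-Glo was added; ATP luminescence was read after 30 min at room temperature.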

Assay [2] addresses Cellular tumor antigen p53 (Homo sapiens) (UniProt P04637). The assay can be described thus: TOX21_p53_BLA_p2_ratio: Tox21 HCT-116 p53 Agonism Beta-lactamase Assay, Ratio, Phase 2 (AID 2283592). The essentials:
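Gain-of-signal p53 agonism was scored from the beta-lactamase FRET ratio (460/530 nm, 405 nm excitation) in HCT116 cells treated 16 h at 37C, 5% CO2, with DMSO serving as negative control and baseline.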

Assay [3] in a line: TOX21_p53_BLA_p3_viability: Viability Assessment in the Tox21 HCT-116 p53 Agonism Beta-lactamase Assay, Phase 3 (AID 2283593).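 Further: cells exposed to compound for 16 h before reading.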 The essentials:
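HCT-116 cells (4000/well) rested 5 h at 37C, then got DMSO compounds by pin tool (217-fold dilution) for 16 h at 37C, 5% CO2. After the bla read, CellTiter-Glo was added and luminescence read at 30 min, room temperature.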

Assay [4] has as its target Cellular tumor antigen p53 (Homo sapiens) (UniProt P04637). The assay can be described thus: TOX21_p53_BLA_p3_ratio: Tox21 HCT-116 p53 Agonism Beta-lactamase Assay, Ratio, Phase 3 (AID 2283596). The method in brief:
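HCT116 p53-bla cells (4000/well) given compound in DMSO (217-fold dilution) after 5 h, incubated 16 h at 37C. CCF4-AM substrate 2 h at room temperature; 460/530 nm emission ratio, gain fitted against DMSO.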

Assay [5] can be described thus: TOX21_p53_BLA_p4_viability: Viability Assessment in the Tox21 HCT-116 p53 Agonism Beta-lactamase Assay, Phase 4 (AID 2283597).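 Further: hits lower the luminescence signal meaning cytotoxicity.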 The essentials: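 Following a 16 h exposure at 37C, the treated HCT116 wells were first read for the FRET ratio. They were then lysed with CellTiter-Glo, and ATP luminescence was recorded after 30 min at room temperature.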
For assay [6], the target named is Cellular tumor antigen p53 (Homo sapiens) (UniProt P04637). The assay can be described thus: TOX21_p53_BLA_p4_ratio: Tox21 HCT-116 p53 Agonism Beta-lactamase Assay, Ratio, Phase 4 (AID 2283601). The method in brief:
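HCT116 cells carrying an inducible beta-lactamase reporter were plated at 4000 cells/well, rested 5 h, then exposed to compounds in DMSO (217-fold dilution) for 16 h at 37C. CCF4-AM substrate was loaded 2 h at room temperature; 460/530 nm emission ratio scored gain-of-signal versus DMSO.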

For assay [7] the target is unchanged. The experiment in a line: TOX21_p53_BLA_p5_ratio: Tox21 HCT-116 p53 Agonism Beta-lactamase Assay, Ratio, Phase 5 (AID 2283599). The essentials:
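HCT-116 cells carrying a p53-inducible beta-lactamase reporter were seeded at 4000 cells/well and dosed after 5 h with compound in DMSO (217-fold dilution). After 16 h at 37C, CCF4-AM substrate was added for 2 h, and the 460/530 nm emission ratio was scored as gain-of-signal versus DMSO.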

The nature of assay [8]: TOX21_p53_BLA_p5_viability: Viability Assessment in the Tox21 HCT-116 p53 Agonism Beta-lactamase Assay, Phase 5 (AID 2283600). The essentials: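 After the 460/530 nm beta-lactamase measurement, the wells received an ATP-detection luciferase reagent; signal was read 30 min later at RT. Compound treatment lasted 16 h on cells pre-incubated 5 h post-seeding.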
Assay [9] can be described thus: ATG_XTT_Cytotoxicity: Cytotoxicity Assessment in the Attagene TRANS-FACTORIAL HepG2 Assay (AID 2283584). The method in brief: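 Viability endpoint from XTT after 24 h chemical exposure of reporter-transfected human HepG2 liver cells; signal loss fitted relative to DMSO negative control.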

Sequence of Cellular tumor antigen p53 (Homo sapiens) (P04637 whole entry, looked up): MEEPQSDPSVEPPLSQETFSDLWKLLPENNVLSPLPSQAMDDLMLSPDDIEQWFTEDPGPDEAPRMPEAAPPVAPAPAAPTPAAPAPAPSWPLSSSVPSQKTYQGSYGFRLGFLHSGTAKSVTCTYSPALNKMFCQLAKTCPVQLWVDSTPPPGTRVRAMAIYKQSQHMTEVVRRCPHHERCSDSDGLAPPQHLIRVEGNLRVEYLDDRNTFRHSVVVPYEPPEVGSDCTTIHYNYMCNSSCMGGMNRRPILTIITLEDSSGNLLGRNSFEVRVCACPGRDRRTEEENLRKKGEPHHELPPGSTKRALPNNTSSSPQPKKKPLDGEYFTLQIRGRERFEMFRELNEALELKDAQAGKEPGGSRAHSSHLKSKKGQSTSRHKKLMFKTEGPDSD

By AC50 is commonly meant the concentration at which the activity in the assay is half-maximal. Consider `CCCCCCCCCCCCCOP(=O)(O)O`, for which the result in [1], in assay [2], in assay [5] and in [6] was inactive. In addition, the AC50 is 72.2 µM (active) in assay [3] and 86.8 µM (active) in [4].

In the case of `CC(C)=CCC/C(C)=C\C#N`, the result in [1], in assay [2], in [3], in assay [4], in assay [7] and in assay [8] was inactive. Moreover, in assay [6], the outcome was inactive.

Consider `CCOC(=O)CC`, for which the compound was classed as inactive in [1], in assay [2], in [3], in assay [7], in assay [8] and in assay [6].

With `Cc1cc(=O)n(-c2ccccc2)n1C`, the outcome in assay [1], in assay [2], in assay [3], in [4], in assay [5] and in assay [7] was inactive. The call in assay [8] and in assay [6] was inactive.

For `O=S(=O)(O)CC(O)CCl` (stereo not drawn), the call in assay [1], in [2], in [3], in [4] and in [6] was inactive.

`c1ccc2c(c1)ccc1cc3c(ccc4ccccc43)cc12`: the result in assay [1], in [2], in assay [4], in assay [5], in assay [7] and in [8] was inactive. For the same compound, the result in assay [6] was inactive.

With `O=C(O)CCCCCCCCCC(=O)O`, the compound was classed as inactive in assay [1], in assay [2], in [3], in assay [4], in assay [7] and in [8]. Besides, the outcome in assay [6] was inactive.

Consider `O=C(O)c1cc(Cl)cc([N+](=O)[O-])c1Cl`, for which the call in assay [9], in assay [5], in assay [8] and in [6] was inactive.

On to `O=C(O)Cc1c(Cl)ccc(Cl)c1Cl`, for which the compound was classed as inactive in assay [9], in [4] and in assay [8].

In the case of `C[C@]12CCC(=O)C=C1CC[C@@H]1[C@@H]2C(=O)C[C@@]2(C)[C@H]1CC[C@]2(O)C(=O)CO`, the compound was called inactive in [1], in [2], in [3], in assay [4], in [5] and in assay [7]. Further, the outcome in assay [8] and in assay [6] was inactive.

On to `C[Si](C)O[Si](C)(C)O[Si](C)(C)O[Si](C)C`, for which the compound was classed as inactive in assay [9], in assay [4] and in [8].

In the case of `O=C1C=CC(=O)O1`, the call in [1], in assay [2], in [7], in [8] and in assay [6] was inactive.

On to `Nc1ccc(Cl)cc1Cl`, for which the result in assay [2], in assay [3], in [4], in [7] and in assay [6] was inactive.

For the compound `COC(=O)c1sccc1S(N)(=O)=O`, the outcome in [2], in assay [5] and in assay [6] was inactive.

`CCCCCCC(O)CO` (stereo not drawn): the result in [2], in assay [3], in assay [4], in assay [5], in assay [7] and in assay [8] was inactive. Further, the outcome in [6] was inactive.

For the compound `COC(=O)/C=C/C(C)=C\C=C\C(C)=C\C=C\C=C(C)\C=C\C=C(C)\C=C\C(=O)O`, the result in assay [2], in assay [3], in [4], in [5] and in assay [7] was inactive.

Consider `CCOc1ccc(N)c([N+](=O)[O-])c1`, for which the result in [2], in assay [3] and in assay [8] was inactive.

`SCCc1cnccn1`: the concentration at half-maximal activity (AC50) is 45.1 µM (active) in [2], 21.6 µM (active) in [4], 35.7 µM (active) in assay [7] and 60.3 µM (active) in [6]. The compound was called inactive in [3] and in assay [5].

As to `COC(=O)/C=C\C(=O)O`, the call in [1], in assay [3], in [7], in assay [8] and in assay [6] was inactive.

For `C=C1[C@H]2CC[C@@H]3[C@H]2C(C)(C)CCC[C@]13C`, the outcome in assay [4] and in assay [5] was inactive.

Turning to `O=C1CC2CC1C1CCCC21` (stereo not drawn), the result in assay [2] and in assay [7] was inactive.

For the compound `C=CC(C)(CCC=C(C)C)OC(=O)C(C)C` (stereo not drawn), the result in assay [2], in [7] and in assay [6] was inactive.

As for `O=C(C=Cc1ccccc1)OCc1ccccc1`, the result in assay [2], in [3], in assay [4], in [5], in assay [7] and in assay [8] was inactive. Further, the result in assay [6] was inactive.

As to `Cc1cc(C)c(C)cc1C`, the result in [2], in [4], in assay [7], in [8] and in [6] was inactive.

Regarding `C=CCOc1c(Br)cc(Br)cc1Br`, the result in assay [3], in [4], in assay [7], in [8] and in assay [6] was inactive.

On to `Cc1ccc(C(C)(C)C)cc1`, for which the outcome in assay [2], in [4], in assay [7], in assay [8] and in [6] was inactive.

For the compound `O=C1CCCN1CCO`, the result in assay [2], in assay [4], in [5], in assay [7], in [8] and in assay [6] was inactive.

For `O=C(Nc1ccccc1SSc1ccccc1NC(=O)c1ccccc1)c1ccccc1`, the concentration at half-maximal activity (AC50) in [2] is 58.3 µM (active) and 56.6 µM (active); in assay [4], 72.5 µM (active); in [7] it was 60 µM (active) and 53.4 µM (active); in assay [6], 65.5 µM (active) and 56.9 µM (active). Besides, the outcome in [3], in [4], in assay [5] and in assay [8] was inactive.

As for `CC(=O)Nc1ccc2c(c1)Cc1cc(NC(C)=O)ccc1-2`, the result in assay [2], in assay [3], in assay [4] and in assay [5] was inactive.

For the compound `CC(=O)OCCC1CCCCC1`, the outcome in assay [2], in assay [3], in [4] and in [5] was inactive.

On to `N#CCc1ccc(Cl)cc1Cl`, for which the compound was called inactive in [1], in assay [5], in [7] and in [6].

Consider `O=C1CCCC(=O)O1`, for which the outcome in assay [2], in assay [5], in assay [8] and in assay [6] was inactive.

Take `O=S(=O)(O)c1ccc2cc(O)c(S(=O)(=O)O)cc2c1`: the compound was classed as inactive in [3], in assay [5] and in assay [8].

In the case of `Cc1ccc(N/N=c2\c(=O)cc/c(=N/Nc3ccc(S(=O)(=O)O)cc3)c2=O)c(C)c1`, the result in assay [1], in [3], in assay [5], in [7], in [8] and in assay [6] was inactive.

As for `CC1=Nc2ccc3ccccc3c2C1(C)C`, the outcome in assay [2], in [3], in [4], in assay [7], in assay [8] and in assay [6] was inactive.

For `CO[Si](OC)(OC)c1ccccc1`, the outcome in assay [2], in [4], in assay [5] and in [6] was inactive.

With `COc1ccc(-c2coc3cc(O)ccc3c2=O)cc1`, the result in [3], in [4], in assay [5] and in assay [8] was inactive.

For `CCCOC(=O)CCCCC(=O)OCCC`, the outcome in [2], in assay [3], in [4], in assay [5], in [8] and in assay [6] was inactive.

`CCN(CCC#N)c1ccc(N=Nc2c(Cl)cc([N+](=O)[O-])cc2Cl)cc1`: the result in [2], in assay [3], in [4], in [5], in [7] and in [8] was inactive. For the same compound, the result in [6] was inactive.

As for `OC1OCCOC1O` (stereo not drawn), the result in assay [2], in assay [3], in assay [4], in assay [5], in [7] and in [6] was inactive.

With `Cc1cccc(OCCOc2cccc(C)c2)c1`, the result in assay [2], in assay [3], in assay [4], in assay [7] and in assay [6] was inactive.

Consider `O=C(c1ccccc1)c1ccc(O)c(O)c1O`, for which the result in [2], in [4], in [7] and in assay [6] was inactive.

On to `O=C(Cl)c1cc(C(=O)Cl)cc(C(=O)Cl)c1`, for which the outcome in assay [2], in assay [4], in assay [5], in assay [7] and in assay [8] was inactive.

In the case of `O=CN1CCCCC1`, the result in [2], in assay [3], in assay [4], in [8] and in [6] was inactive.

With `Cc1cccc(N)n1`, the outcome in [2], in [5], in [7], in assay [8] and in assay [6] was inactive.

Consider `C=C(C)c1cccc(C(C)(C)N=C=O)c1`, for which the outcome in assay [2], in [3], in [7], in assay [8] and in assay [6] was inactive.

Take `CCC(C)OC(=O)c1ccc(O)cc1` (stereo not drawn): the outcome in assay [2], in [3], in assay [4], in [7], in assay [8] and in [6] was inactive.

As to `O=C1CCCCCCCCCCC(=O)OCCO1`, the result in assay [2], in [4], in assay [8] and in assay [6] was inactive.
